Drawing on PubChem BioAssay AID2315 (National Center for Advancing Translational Sciences (NCATS), 2010), this text covers inhibition for 93 compounds.

About 27,000 (9.3%) of roughly 290,000 compounds were called active. The sample holds actives, similar compounds and a random draw of the others, so the mix is not that of the screen. A number with no mark means an inactive call. Rule as the data show it: active = inhibition mostly above about 28% (no sharp cut-off); inactive = mostly below about 43%.

The assay in a line: A qHTS for Small Molecule Inhibitors of Shiga Toxin. Also: 0% is about no effect. As to conditions: Vero cells, Shiga toxin protein synthesis inhibition reporter; at 38.7 µM, active compounds read high. For orientation: qHTS replaces the single test concentration by a dilution series.
In the case of `CC(=O)Nc1cccc(-c2cnc3ccccc3n2)c1`, the inhibition (in general, the relative decrease from the control value, in per cent) is 116%.

For the compound `COC(=O)c1c(NC(=O)C2CC(C)=C(C)CC2C(=O)O)sc2c1CCCCC2` (stereo not drawn), the inhibition is -7.33%. Then `Oc1ccc(N=Cc2sc3ccccc3c2Cl)cc1`, with 77.5% (active); and `CCN1CCN(C(=O)C2CCCN(S(=O)(=O)c3ccc(OC)c(OC)c3)C2)CC1` (stereo not drawn), with 11.9%.

For the compound `CC(=O)c1sc(N/N=C\c2ccc(C)cc2)nc1C`, the inhibition is 72.3% (active).

As to `O=C(NC(=S)Nc1ccc(Cl)c(C(=O)O)c1)c1cncc(Br)c1`, the inhibition is 14.6%. In the case of `Cc1ccc2nc(SCc3cn4c(C)cc(C)nc4n3)[nH]c2c1`, the inhibition was -3.11%. As for `Brc1c(CSc2nncc3ccccc23)nc2ccccn12`, the inhibition was 44.5% (active). The result for `CCC(=O)N(CCc1ccccc1)Cc1cc2cc(C)ccc2[nH]c1=O` reads -0.364%; that for `Cc1nc2c(c(=O)n1Cc1ccco1)c1nc3ccccc3nc1n2Cc1ccccc1`, -14%. Then `Cc1ccc(C)c(OCc2cc(C(=O)N3CCN(c4cnccn4)CC3)no2)c1`, with -3.53%; and `Cc1ccc(CNC(=O)c2ccc(CS(=O)Cc3cccc(Cl)c3)o2)cc1` (stereo not drawn), with -5.59%.

Turning to `CC1CCN(C2=NC(=O)/C(=C/c3cn[nH]c3-c3ccccc3)S2)CC1`, the inhibition is -0.314%. Then `Cn1c(=NC(=O)c2ccc3c(c2)OCCO3)sc2cc(S(C)(=O)=O)ccc21`, with 2.16%.

Consider `COc1cccc(-n2c(N)cc(=O)nc2SCC(=O)Nc2cc(C)on2)c1`, for which the inhibition is 13.4%. Then `COc1cc(N2C(=O)CSC2=S)cc(OC)c1OC`, with -9%; and `Cc1cc(C)c2nc(-c3ccco3)cc(C(=O)O)c2c1`, with -7.1%. Then `CC(=O)Nc1ccc(NS(=O)(=O)c2ccc3c(c2)NC(=O)CC(=O)N3)cc1`, with -11.9%. With `CC(=O)c1ccc(NC(=O)c2sc3nc4n(c(=O)c3c2C)CCCCC4)cc1`, the inhibition was 81.1% (active). Then `COc1cccc(CNC(=O)c2nnn(CC(=O)Nc3cc(C)ccc3C)c2N)c1`, with -3.78%.

With `Cc1ccc2c(c1)C1CN(C)CCC1N2C(=S)Nc1ccc(Cl)cc1Cl` (stereo not drawn), the inhibition is 14.7%.

As to `CN1C/C(=C/c2cccs2)C(=O)/C(=C\c2cccs2)C1`, the inhibition was 66.1%. The result for `CS(=O)(=O)N(CC(=O)N1CCN(c2cccc(Cl)c2)CC1)c1ccccc1` reads -4.1%; that for `O=S1(=O)CCOC[C@H](CC2CCCCC2)N1Cc1ccc(F)cc1`, 19.8% (active). The result for `CCOc1ccc(C(CC(=O)O)NC(=O)Cc2ccccc2)cc1OC` (stereo not drawn) reads -3.82%; that for `Cc1cccc(N2CCN(Cc3nc(C4CC4)no3)CC2)n1`, 18.6%. Regarding `Cc1ccc(NC2CCCN(C(=O)CCc3cn[nH]c3)C2)cc1C` (stereo not drawn), the inhibition was 9.62%. Then `O=C(Cc1c(Cl)cccc1Cl)NC1CC1`, with -3.23%. Then `CN1CCC(=O)N([C@H](CO)Cc2ccccc2)CC1`, with -4.98%; and `COc1ccc(C(=O)/C=C/c2ccc(-c3ccccc3)cc2)cc1CSCC(=O)O`, with -14.5%.

Consider `O=C(COc1ccccc1)N1CCc2ccccc2C1`, for which the inhibition was 38.7%.

On to `CCCOc1cccc(C(=O)Nc2nnn(CCC)n2)c1`, for which the inhibition is 103% (active). Consider `CN(C)c1ccc(-c2nnc(-c3cccnc3)o2)cc1`, for which the inhibition was 104% (active). Then `Cc1ccc(-c2csc(NC3OC(=O)c4ccccc43)n2)cc1` (stereo not drawn), with 30% (active); and `COc1ccc(Nc2ncnc3ccc(Br)cc23)c(OC)c1`, with 57.7% (active).

In the case of `CCCc1nc2ccccc2c(=O)n1/N=C/c1ccc(O)c(O)c1`, the inhibition is -7.79%. Then `O=C(NCCc1nnc2ccc(SCC(=O)N3CCOCC3)nn12)c1ccccc1`, with -1.17%; and `CC(=O)c1ccc2c(ccc3ccccc32)c1`, with 50.4% (active).

With `CN1C(=O)c2ccc(C(=O)Nc3ccc(Br)cn3)cc2C1=O`, the inhibition is -3.25%. As to `CN(c1ccccc1)S(=O)(=O)c1ccc(Cl)c(C(=O)NCCc2c[nH]c3ccccc23)c1`, the inhibition was 1.16%. In the case of `O=C(/C=C/c1ccco1)Nc1cccc(-c2nc3ccccc3[nH]2)c1`, the inhibition is 157% (active). Then `O=S(=O)(O)c1nc2ccccc2n1Cc1ccc(Cl)cc1Cl`, with -6.41%; and `COC(=O)CSc1nc(C2CC2)nc2ccccc12`, with -5.63%; and `CS(=O)(=O)N(CC(=O)N1CCCCCC1)c1cccc(Cl)c1Cl`, with -8.4%. The result for `Cc1ccc(OCC(=O)Nc2ccccc2C(=O)NC2CC2)cc1C` reads -4.84%. Then `NC(=O)c1cc(S(=O)(=O)NCCCc2ccco2)cs1`, with 19.4%; and `CCOC(=O)c1ccc(NC2Nc3cc(C)nn3S2)cc1` (stereo not drawn), with 37.2%. In the case of `O=C(c1cccs1)N1CCN(C(=O)N2CCOCC2)CC1`, the inhibition is -6.78%.

In the case of `Cc1nc(NC(=O)c2ccc3c(c2)OCCO3)ccc1Br`, the inhibition was 90.6% (active). The result for `Cc1c(C(=O)NC(C)C2CC3CCC2C3)cccc1[N+](=O)[O-]` (stereo not drawn) reads -7.71%; that for `CCOc1ccc(NC(=O)[C@H](C)NC(=O)C2CC(=O)N(c3ccc(OC)cc3)C2)cc1` (stereo partly drawn), -4.28%.

Consider `CC1(C)C2CC=C(/C=N/NC(=O)c3ccc(Cl)cc3)C1C2` (stereo not drawn), for which the inhibition was 30.5%. The result for `O=C(Nc1cc2ccccc2oc1=O)C1CCCCC1` reads 55.5% (active). The result for `COc1ccc(C(=O)NCCc2ccc(S(N)(=O)=O)cc2)cc1OC` reads 21%; that for `COc1ccc(CCNC(=O)c2ccccc2-c2ccccc2C(=O)O)cc1OC`, -1.45%. `CCOC(=O)/C(C#N)=C\c1c(C)cc(C)c(COC(C)=O)c1C`: the inhibition is 30.8% (active). The result for `CCC(=O)Nc1ccc(C(=O)NNC(=O)c2ccc(Cl)cc2)cc1` reads 21.7%. Then `CCOc1ccccc1NC(=O)COc1ccc(S(=O)(=O)N2CCCC2)cc1`, with 14.6%.

Turning to `O=C(O)c1ccc(/C=N/NC(=O)c2ccc(Br)cc2)cc1`, the inhibition is 17.5%.

For the compound `O=C(COc1cc2oc(=O)c3c(c2cc1Cl)CCC3)NCCCN1CCOCC1`, the inhibition is -7.49%. Take `CN(C(=O)CN1C(=O)/C(=C/c2ccc(Cl)cc2)SC1=S)C1CCS(=O)(=O)C1` (stereo not drawn): the inhibition was -7.14%. The result for `CCN(CC)c1ccc(/C=N/Nc2nc(C)cc(C)n2)c(O)c1` reads 28.1% (active); that for `CC(C)(C)c1ccc(Cn2nnc3c(=O)[nH]c(C4CCCN(C(=O)c5ccco5)C4)nc32)cc1` (stereo not drawn), 2.02%; that for `COc1ccc(C2C3=C(CCCC3=O)N(CC(=O)O)C3=C2C(=O)CCC3)cc1`, 14.1%. Then `CCCCCc1ccc(-c2cn(Cc3ccc4ccccc4c3)nn2)cc1`, with -7.01%; and `C/C(CC(=O)N1CCN(C=O)CC1)=N\NC(=O)c1ccc(Br)cc1`, with 36.4%; and `CCN(CC)CCN1C(=O)C2C(C(=O)Nc3ccc(Br)cc3)C3C=CC2(O3)C1C(=O)NC1CCCCC1` (stereo not drawn), with -12%. The result for `O=C(NNS(=O)(=O)c1ccc(F)cc1)c1ccc([N+](=O)[O-])cc1Cl` reads 30.1%.

Consider `CN1CCN(NC(=O)c2ccc(S(=O)(=O)N3CCCCCC3)cc2)CC1`, for which the inhibition is -4.86%. Then `O=C(NC(=O)N1CCOCC1)c1ccccc1`, with 6.72%; and `CS(=O)(=O)c1ccc(-c2nnn(CC(=O)Nc3ccc4c(c3)OCCO4)n2)cc1`, with 20.6%; and `Cc1cc(C)nc(NC(=O)C(C)N2C(=O)c3ccccc3C2=O)n1` (stereo not drawn), with -5.77%. The result for `CCc1ccc(NC(=O)Cn2ncn3c(cc4ccccc43)c2=O)cc1` reads 5.27%; that for `CC(=O)Nc1ccc(C(=O)OCC(=O)Nc2ccc([N+](=O)[O-])cc2C(F)(F)F)cc1`, 14.6%. The result for `CN(C)C(=S)Nc1ccc(Br)cc1Cl` reads 23.8%; that for `Cc1cc(C)n(CC(O)COc2ccc(C(C)(C)C)cc2)n1` (stereo not drawn), -1.13%; that for `COc1cc2c(cc1OC)C(C(=O)NCc1ccco1)C1c3ccccc3CCN1C2=O` (stereo not drawn), -23.5%.

Consider `COCCOC(=O)C1=C(C)NC(=O)NC1c1cc2c(cc1Br)OCO2` (stereo not drawn), for which the inhibition is 13.8%.

For `NS(=O)(=O)c1ccc(NC(=O)COC(=O)c2cc3ccccc3oc2=O)cc1`, the inhibition was 16.5%.

As to `CCn1cc(S(=O)(=O)c2cccc(C)c2)c(=O)c2cc(F)c(N3CCN(C)CC3)cc21`, the inhibition is 4.57%. Then `COc1ccc(C2Nc3ccccc3C(=O)N2Cc2ccccc2)cc1Cn1nnc2ccccc21` (stereo not drawn), with -22.2%. Then `Cc1ccc(NC(=S)NCc2ccccc2Cl)c(C)c1`, with -19.8%; and `COc1ccc2c(c1)CCc1c(C(=O)N3CCCC3)noc1-2`, with 55.2% (active). Then `COc1ccc2oc(-c3cccc(NC(=O)CSc4ccc(Cl)cc4)c3)nc2c1`, with 13.6%; and `CCCc1cc(=O)oc2c(C)c(OCC(=O)N3CCC(C(=O)O)CC3)ccc12`, with -4.56%; and `Cc1ccc2[nH]c(=O)c(CN(C)S(=O)(=O)c3cccc4nonc34)cc2c1`, with -4.87%.

With `COc1ccc(C(=O)CCC(=O)Nc2cccnc2)c(OC)c1`, the inhibition was -20.3%.

Consider `N#C/C(=C1\CCCN1)c1nc(-c2ccccc2)cs1`, for which the inhibition was 76.5% (active). Then `CC(=O)N1c2ccc(S(=O)(=O)N3CCC(C(=O)N4CCN(c5ccccc5)CC4)CC3)cc2CC1C` (stereo not drawn), with -2.12%; and `C[C@H](NC(=O)[C@@H]1Cc2ccccc2CN1C(=O)OC(C)(C)C)C(=O)NC1CCCC1`, with -6.03%; and `Cc1ccc(N2CCN(c3ccc(C)cc3)C2c2ccccn2)cc1`, with 57.4% (active). Consider `CN(C)c1cccc(C(=O)N2CCC(n3nccc3NC(=O)C3CCOC3)CC2)c1` (stereo not drawn), for which the inhibition is -1.93%. The result for `O=C(Nc1ccc(O)cc1)c1ccc(NC(=O)c2ccco2)cc1` reads 32.1% (active).
